Some test systems named below: NCI-H23 lung; NCI-H226 lung; NCI-H322M lung; HOP-62 NSCLC; NCI-H460 lung; HOP-92 NSCLC; NCI-H522 lung; A549/ATCC NSCLC; 786-0 renal; COLO 205 colon; DU-145 prostate; K-562 leukemia; MALME-3M melanoma; MDA-MB-231 breast; RXF 393 renal; SF-268 CNS; SF-295 CNS; SF-539 CNS; UACC-257 melanoma; M14 melanoma.
Test in all cases: NCI-60 one-dose screen, 48 h (100 = growth as untreated, 0 = no growth, -100 = all killed)
Common to all, as to details: 10 µM unless noted

About 83,000 compounds went through this panel and 20% of them were active in at least one assay; those are over-represented in the sample as a whole.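 The endpoint reported here, percent growth, reads 100 for growth as untreated, 0 for no net growth and -100 for all cells dead.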 Values without a mark were called inactive. The source made the active and inactive calls. Rule for the calls: active = growth percent below 10; inactive = the rest.

Take `COc1cc(/C=C/C(=O)c2c(C)nc3ccccc3c2/C=C/c2ccc(C)cc2)cc(OC)c1OC`: the growth is 24.4% with NCI-H23 lung; 28.9% with NCI-H226 lung; 57.5% in the experiment on NCI-H322M lung; 28.7% in the experiment with HOP-62 NSCLC; -22.1% (active) with NCI-H460 lung; 69.7% with HOP-92 NSCLC. The growth is 24.1% in the experiment with NCI-H522 lung; 73.1% with A549/ATCC NSCLC; 28.4% with 786-0 renal; 46.2% in the experiment on COLO 205 colon; 14.7% in the experiment on DU-145 prostate; 12% in the experiment with K-562 leukemia. Moreover, the growth in the experiment with MALME-3M melanoma was 39.5%; in the experiment on MDA-MB-231 breast, 16.6%; in the experiment with RXF 393 renal, 3.96% (active); in the experiment on SF-268 CNS it was 44.7%; in the experiment on SF-295 CNS, 38.8%; in the experiment on SF-539 CNS, 19.5%. For the same compound, the growth in the experiment with UACC-257 melanoma is 43.8%; in the experiment on M14 melanoma, 23.9%.
Regarding `COc1cccc(-c2nn(-c3ccccc3)cc2-c2ccnc(NCCNC(=O)Nc3ccc(Cl)c(Cl)c3)c2)c1`, the growth is 19.7% in the experiment with NCI-H23 lung; 50.5% with NCI-H226 lung; 48.1% in the experiment on NCI-H322M lung; 5.85% (active) in the experiment on HOP-62 NSCLC; 2.74% (active) in the experiment with NCI-H460 lung; -1.01% (active) in the experiment with HOP-92 NSCLC. Moreover, the growth in the experiment on NCI-H522 lung is -14.9% (active); with A549/ATCC NSCLC it was -18.3% (active); in the experiment on 786-0 renal it was -41.1% (active); with COLO 205 colon, -37.4% (active); with DU-145 prostate, 2.24% (active); in the experiment with K-562 leukemia, 2.28% (active). Moreover, the growth in the experiment on MALME-3M melanoma was 25.3%; in the experiment on MDA-MB-231 breast it was -22.9% (active); in the experiment on RXF 393 renal, -9.27% (active); in the experiment with SF-268 CNS, 9.11% (active); in the experiment on SF-295 CNS, 2.94% (active); in the experiment on SF-539 CNS, -0.925% (active). The growth is 16% in the experiment with UACC-257 melanoma and -36.8% (active) with M14 melanoma.
Turning to `COc1ccc2c(c1)C(=O)/C(=C/c1ccc(OCC(=O)Nc3nccs3)cc1)O2`, the growth in the experiment with NCI-H23 lung is 2.06% (active); in the experiment on NCI-H226 lung, 94.1%; in the experiment with NCI-H322M lung it was 127%; in the experiment with HOP-62 NSCLC, 106%; with NCI-H460 lung, 90.2%; with HOP-92 NSCLC it was -78.8% (active). The growth with NCI-H522 lung was -61% (active); with A549/ATCC NSCLC it was 84.9%; in the experiment on 786-0 renal it was -12.6% (active); with COLO 205 colon, 54.9%; in the experiment with DU-145 prostate, -37.4% (active); in the experiment on K-562 leukemia it was -27.3% (active). The growth in the experiment with MALME-3M melanoma was -42.2% (active); with MDA-MB-231 breast, 46.2%; with RXF 393 renal it was 31.8%; in the experiment with SF-268 CNS, -68.5% (active); in the experiment on SF-295 CNS, 57.5%; in the experiment on SF-539 CNS, -85% (active). In addition, the growth is 84.9% in the experiment on UACC-257 melanoma and 37.3% in the experiment with M14 melanoma.
Take `CCOC(=O)c1c2ncccc2n2c(=O)n(-c3ccccc3C)nnc12`: the growth was 93.6% in the experiment on NCI-H23 lung; 97.4% with NCI-H226 lung; 89.3% with NCI-H322M lung; 78.6% in the experiment with HOP-62 NSCLC; 95% with NCI-H460 lung; 128% with HOP-92 NSCLC. For the same compound, the growth in the experiment on NCI-H522 lung is 93.3%; in the experiment with A549/ATCC NSCLC, 102%; in the experiment on 786-0 renal, 98%; with COLO 205 colon, 108%; in the experiment on DU-145 prostate it was 142%; with K-562 leukemia, 86.4%. In addition, the growth in the experiment on MALME-3M melanoma was 145%; in the experiment on MDA-MB-231 breast, 104%; with RXF 393 renal, 107%; in the experiment on SF-268 CNS, 117%; with SF-295 CNS, 105%; in the experiment with SF-539 CNS, 91.8%. Besides, the growth with UACC-257 melanoma is 91.7%; with M14 melanoma it was 99%.
Consider `O=C(COc1ccc(/C=C2\Oc3ccccc3C2=O)cc1)c1ccc(Cl)cc1`, for which the growth in the experiment on NCI-H23 lung was 107%; with NCI-H226 lung, 92.4%; with NCI-H322M lung it was 126%; with HOP-62 NSCLC, 91.1%; in the experiment with NCI-H460 lung it was 115%; in the experiment with HOP-92 NSCLC it was 88%. Besides, the growth was 96.1% in the experiment on NCI-H522 lung; 112% with A549/ATCC NSCLC; 91% in the experiment with 786-0 renal; 108% with COLO 205 colon; 119% in the experiment on DU-145 prostate; 93.7% in the experiment with K-562 leukemia. For the same compound, the growth in the experiment with MALME-3M melanoma is 111%; with MDA-MB-231 breast it was 85.7%; in the experiment on RXF 393 renal it was 91.8%; in the experiment with SF-268 CNS, 106%; in the experiment with SF-295 CNS, 309%; with SF-539 CNS it was 96.7%. The growth with UACC-257 melanoma was 117%; with M14 melanoma, 108%.
Turning to `CCN(CC)c1nc(SCC(=O)Nc2nc3ccc(C)cc3s2)nc(-c2ccccc2)c1C#N`, the growth is 103% in the experiment on NCI-H23 lung; 86.2% in the experiment on NCI-H226 lung; 88.8% in the experiment with NCI-H322M lung; 91.9% with HOP-62 NSCLC; 99.4% with NCI-H460 lung; 55.4% in the experiment on HOP-92 NSCLC. Also, the growth with NCI-H522 lung was 82.5%; in the experiment on A549/ATCC NSCLC it was 79.4%; in the experiment with 786-0 renal, 93.8%; in the experiment with COLO 205 colon it was 102%; in the experiment on DU-145 prostate, 101%; in the experiment on K-562 leukemia, 86.5%. Besides, the growth in the experiment on MALME-3M melanoma was 103%; in the experiment on MDA-MB-231 breast, 78%; in the experiment on RXF 393 renal, 97.3%; in the experiment with SF-268 CNS it was 88.5%; in the experiment on SF-295 CNS, 92.9%; in the experiment on SF-539 CNS it was 89.2%. Further, the growth is 96.5% in the experiment on UACC-257 melanoma and 101% with M14 melanoma.
On to `COc1ccc(-c2nc(SCCC(C)C)nc(N/N=C\c3cccc([N+](=O)[O-])c3)c2C#N)cc1`, for which the growth in the experiment on NCI-H23 lung was 28.7%; with NCI-H226 lung it was 44.5%; in the experiment on NCI-H322M lung it was 45.6%; in the experiment on HOP-62 NSCLC, 17.7%; with NCI-H460 lung, 13.3%; in the experiment on HOP-92 NSCLC, 50.9%. In addition, the growth is 29.8% with NCI-H522 lung; 11.7% in the experiment with A549/ATCC NSCLC; 15.3% in the experiment with 786-0 renal; 42% in the experiment with COLO 205 colon; 34.1% in the experiment with DU-145 prostate; 56.8% with K-562 leukemia. The growth is 50% in the experiment on MALME-3M melanoma; 23.4% in the experiment on MDA-MB-231 breast; 28% in the experiment on RXF 393 renal; 25.1% with SF-268 CNS; 32.1% in the experiment with SF-295 CNS; 27.5% with SF-539 CNS. In addition, the growth in the experiment on UACC-257 melanoma was 81%; with M14 melanoma, 61.3%.
On to `COc1ccc(C2C(c3nn[nH]n3)=C(N)Oc3c2ccc2ccccc32)cc1` (stereo not given), for which the growth with NCI-H23 lung is 69.1%; with NCI-H226 lung, 82.4%; with NCI-H322M lung, 85.1%; with HOP-62 NSCLC, 70.3%; with NCI-H460 lung it was 53.7%; in the experiment with HOP-92 NSCLC, 77.1%. Moreover, the growth in the experiment on NCI-H522 lung is 23.9%; in the experiment with A549/ATCC NSCLC, 72.5%; in the experiment on 786-0 renal, 79.2%; in the experiment with COLO 205 colon it was 92.5%; in the experiment on DU-145 prostate, 88%; in the experiment on K-562 leukemia, 19.2%. For the same compound, the growth is 63.7% with MALME-3M melanoma; 31.5% with MDA-MB-231 breast; 76.3% in the experiment on RXF 393 renal; 72.1% with SF-268 CNS; 77.8% in the experiment with SF-295 CNS; 73.7% in the experiment on SF-539 CNS. Further, the growth was 89.8% with UACC-257 melanoma and 58.4% in the experiment with M14 melanoma.

(Values after PubChem BioAssay (NCI).)
